The entries come from a sample that favours hits as a whole.
LmPK inh: blocks Leishmania mexicana pyruvate kinase activity; Q27686; purified LmPK, Kinase-Glo ATP luminescence, 1 h; Potency, µM (titrated, usually from 57.5 µM), for inactives: at the highest dose activity change, negative = inhibition, most hits filed as inhibitors; hit rate 0.37% among 290,000; AID 1721; further: potency means the concentration at half of the fitted maximal effect; on the % scale 0 is the no-effect control and ±100 the full control effect
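Purified LmPK (0.1 nM) with 0.5 mM PEP and 0.1 mM ADP in imidazole buffer pH 7.2 with MgCl2/KCl, 1 h at room temperature. ATP formed was read by luciferase luminescence and normalized to no-enzyme and uninhibited controls.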
Cycloheximide cs: counter-screen for Shiga toxin inhibitors: cycloheximide protein synthesis inhibition | hit rate 12% among 300,000 | AID 2314 | cell reporter, cycloheximide protein synthesis inhibition counterscreen | max response, %; in the data active means max response mostly above about 13%, no sharp cut-off; inactive means mostly below about 14%; further: read at 38.3 µM for the half of the compounds with a filed dose; 0% is about no effect
Shiga inhibitor: Shiga toxin inhibition; Vero cells, Shiga toxin protein synthesis inhibition reporter; inhibition, % at 38.7 µM; hit rate 9.2% among 290,000; in the data active means inhibition mostly above about 28%, no sharp cut-off; inactive means mostly below about 43%; further: 0% is about no effect
Tb PYK inh: blocks Trypanosoma brucei pyruvate kinase; Potency, µM (highest dose often 76.8 µM), for inactives: at the highest dose activity, negative = inhibition, most hits filed as inhibitors; hit rate 0.12% among 410,000; TbPYK enzyme, Kinase-Glo Plus ATP luminescence, 45 min; Q57TT1; AID 624173; further: potency means the concentration at half of the fitted maximal effect; on the % scale 0 is the no-effect control and ±100 the full control effect; nearly all actives have a fitted effect of over 50% in size
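Assay buffer: 50 mM TEA pH 7.2, 100 mM KCl, 10 mM MgCl2, 0.05% BSA, 0.01% Tween-20. Pyruvate kinase from T. brucei plus substrate met compound, then ADP (130 uM final). Luminescence was read post 45 min RT.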
RE007 growth inh: less growth of the S. pombe RE007 Vpr strain | S. pombe RE007 Vpr strain, BacTiter-Glo ATP luminescence, 24 h | Potency, µM (highest dose often 92.2 µM), for inactives: top-dose activity change, negative = less growth, most hits filed as inhibitors | hit rate 0.21% among 360,000 | AID 651644; active means well fitted falling curve with a large enough effect; inconclusive means small, poorly fitted or top-dose-only effect; inactive means no such curve, though single readings can be large or run the other way; further: potency means the concentration at half of the fitted maximal effect; on the % scale 0 is the no-effect control and ±100 the full control effect; nearly all actives have a fitted effect of over 50% in size
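Fission yeast strain RE007, carrying one chromosomally integrated HIV-1 vpr copy, was seeded at OD 0.01 in PMG+AL medium with 23 nL pinned compound. After 24 h at 30 °C and 99% humidity, viability was read by BacTiter-Glo luminescence.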
FBPA Giardia inh: Giardia lamblia aldolase inhibition. A8B2U2. purified Giardia FBPA. Potency, µM (doses to about 59.6 µM), for inactives: at the highest dose activity, negative = inhibition, usual class: inhibitors. hit rate 0.71% among 290,000. AID 2451; further: potency means the concentration at half of the fitted maximal effect; on the % scale 0 is the no-effect control and ±100 the full control effect; nearly all actives have a fitted effect of over 55% in size
Target sequence (A8B2U2 whole entry, looked up): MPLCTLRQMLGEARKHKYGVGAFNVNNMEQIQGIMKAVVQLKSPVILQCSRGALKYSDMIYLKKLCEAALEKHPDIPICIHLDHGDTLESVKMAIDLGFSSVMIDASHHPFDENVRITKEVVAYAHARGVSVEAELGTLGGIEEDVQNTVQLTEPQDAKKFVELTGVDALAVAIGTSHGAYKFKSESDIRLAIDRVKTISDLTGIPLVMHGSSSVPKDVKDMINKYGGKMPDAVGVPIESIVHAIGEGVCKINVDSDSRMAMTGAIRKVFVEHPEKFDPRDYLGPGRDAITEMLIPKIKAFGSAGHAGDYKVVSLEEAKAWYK
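40 nM FBPA preincubated 10 min at RT with compound (up to 57.5 uM final), then substrate plus GAPDH/TPI/NAD/arsenate coupling and diaphorase/resazurin added. Fluorescence read after 20 min at RT, 525/598 nm.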
The depositor's hits bear a star; ? = inconclusive; · = no result shown; + = active, no number; ! = repeats disagree; [ ] = another dose, or the depositor's remark. Unless noted, the call rests on the fitted dose curve; in most records, active means well fitted curve in the direction sought with a large enough effect; inconclusive means small, poorly fitted or top-dose-only effect, or another doubt; inactive means no such curve, though single readings can be large; an effect the other way counts as inactive or inconclusive.

SMILES	LmPK inh	Cycloheximide cs	Shiga inhibitor	Tb PYK inh	RE007 growth inh	FBPA Giardia inh
O=P(O)(O)OC(Cn1cncn1)(Cn1cncn1)c1ccc(F)cc1F	·	·	·	3.0%	·	·
COc1cc(NC(=O)c2c(C)oc3ncnc(N4CCCCC4)c23)cc(OC)c1	·	·	·	3.6%	·	·
Cc1ccc(NC(=O)c2cc3c(=O)oc4ccc(C)cc4c3s2)nc1	0.8%	-1.0	-5.2	·	·	8.0%
Cc1cccc(C)c1NC(=O)CSc1nccn1C	·	·	·	2.4%	·	·
C=CCn1c(=S)[nH]c2ccccc2c1=O	-6.3%	-0.9	-3.9	-9.6%	2.0%	-14.0%
Cc1ccnc(NC(=O)c2c(-c3ccccc3Cl)noc2C)c1	0.1%	21.3*	64.2*	-0.5%	-0.1%	6.1%
O=C(/C=C\c1ccccc1)Nc1nccs1	-18.2%	38.6*	58.8*	-2.2%	-17.3%	-3.4%
CC(N)Cc1c[nH]c2ccc(O)cc12 (centres undefined)	·	·	·	-2.4%	-9.9%	3.97µM*
O=C(O)CCS(=O)(=O)c1cccc2cccnc12	0.3%	1.0	-3.2	-8.5%	2.0%	2.9%
C=CCOc1ccc(/C=N\NC(N)=S)cc1	10.7%	-1.2	13.3	-6.6%	-6.3%	-2.6%
O=C(Nc1nc(=O)c2ccccc2s1)c1ccc(Cl)cc1	-3.2%	19.5*	33.9	0.1%	17.2%	?
CCc1nc(CN(C)C(=O)C2CCC(=O)N(CCc3cccc(F)c3)C2)no1 (centres undefined)	0.5%	21.9*	32.5	-10.4%	2.5%	·
COc1ccc(C(=O)N/N=C(\C)CC(=O)Nc2cccc(C(F)(F)F)c2)cc1	7.0%	39.0*	81.5*	-3.0%	4.4%	-26.6%
COc1ccc(CN2CCN(Cc3c[nH]c4ccccc34)CC2)cc1OC	·	·	·	6.0%	-9.7%	·
CC1=C(C(=O)N(C(C)C)C(C)C)CC(CC(=O)NCc2cccs2)C(=O)N1CCC1=CCCCC1 (centres undefined)	·	·	·	-6.0%	9.0%	·
O=C(O)c1cccc(NC(=S)NC(=O)c2ccc(-c3ccc(Cl)cc3)o2)c1	2.4%	21.5	100.5*	-7.9%	-12.8%	-7.1%
Cc1cc(NC(=O)NC(=O)c2ccccc2)no1	-9.2%	19.7*	38.2*	-2.0%	-16.1%	3.9%
COc1cccc(CSc2nc3ccncc3[nH]2)c1	25.1µM*	41.1*	50.4*	-4.6%	?	-7.1%
COc1ccccc1C(=O)Nc1cccc(-c2cn3ccsc3n2)c1	0.3%	27.0*	42.1*	·	·	0.3%
Cc1ccc(/C=N/NC(=O)Nc2ccccc2)o1	-6.6%	53.8*	99.9*	-5.9%	22.4%	-3.8%
COc1ccc(-n2c(C)cc(C(=O)COC(=O)c3cc(NC(=O)c4cccs4)c(OC)c(OC)c3)c2C)cc1	3.9%	-1.5	16.7	3.7%	5.6%	9.5%
COc1cccc(/C=N/NC(=O)CCCC(=O)NC2CCCCC2)c1	-3.1%	-1.8	3.1	-2.1%	8.8%	2.1%
COc1ccccc1NC1=Nc2cccc3cccc1c23	1.8%	14.2*	20.3	-0.3%	?	-2.8%
CC(C)c1ccc(N=Cc2c(O)n(C3CC3)c(=S)[nH]c2=O)cc1	1.9%	10.4*	52.0*	-3.9%	-7.2%	2.6%
Cc1ccc2c(Cl)c(C(=O)NCC3CCCO3)sc2c1 (centres undefined)	0.8%	54.7*	76.6*	-2.9%	-17.6%	1.0%
SMILES	LmPK inh	Cycloheximide cs	Shiga inhibitor	Tb PYK inh	RE007 growth inh	FBPA Giardia inh
NS(=O)(=O)c1ccc(NC(=O)/C=C/c2ccccc2[N+](=O)[O-])cc1	0.4%	-2.6	22.3	4.4%	2.9%	-2.4%
CCOC(=O)Cn1nc(-c2ccccc2)c(-c2ccccc2)nc1=O	6.0%	-2.1	-8.5	-7.0%	0.0%	2.9%
CN(Cc1nc2c(s1)CCCC2)C(=O)CCc1nnc(-c2ccccc2)o1	-0.7%	22.6*	60.6*	-1.4%	-2.5%	2.9%
O=C(Cc1ccccc1)NNC(=O)c1ccccc1C(=O)O	-0.6%	14.9*	26.9	-16.8%	-3.7%	0.1%
O=C(/C=C/c1ccc(Br)cc1)NC(=S)N1CCOCC1	?	53.5*	67.2*	-28.7%	-17.7%	-20.0%
COc1ccc(OC)c(NC(=S)NC(=O)c2ccc(Br)o2)c1	-5.5%	0.5	-29.4	-0.5%	-5.9%	·
Cc1ccc(N/C=C/C(=O)c2ccc(C)cc2)cc1	29.6%	64.8*	123.9*	-4.6%	-16.3%	7.0%
c1ccc2nc3c(nc2c1)OCC1CCCCN31 (centres undefined)	-7.8%	53.5*	107.9*	0.3%	2.4%	4.3%
CC(/C=N/NC(=O)c1cccs1)=C\c1ccco1	-7.8%	58.5*	128.1*	-0.7%	3.0%	?
Cn1nnnc1SCc1nc2ccccc2[nH]1	-2.4%	33.7*	62.3	1.9%	-23.2%	0.1%
Nc1nc(-c2c[nH]c3ccccc23)cs1	9.0%	16.8	44.4	-14.5%	-26.8%	-22.6%
COc1cccc(N2CCN(C(=O)c3ccc(CSc4nc5ccncc5[nH]4)cc3)CC2)c1	0.7%	-2.2	-7.7	26.1%	-7.9%	-28.6%
COc1ccc(C2=NN(C(C#N)c3ccc(OC)cc3)C(c3ccccc3)C2)cc1 (centres undefined)	-5.7%	32.8*	82.7*	-16.4%	?	-27.1%
O=C(NCc1ccccc1F)C(=O)NCC(c1ccco1)S(=O)(=O)c1cccs1 (centres undefined)	·	·	·	0.3%	·	·
CC(C)(C)c1nc(NC(=O)Nc2ccccc2)sc1Br	-5.2%	45.6*	71.3*	1.7%	-10.4%	-4.6%
CNC(=S)N1CCN(c2nc3ccccc3s2)CC1	9.0%	46.3*	69.5*	0.4%	2.2%	3.2%
O=C(NCCCCNC(=O)c1ccc(Br)cc1)c1ccc(Br)cc1	0.6%	-1.3	13.1	25.4%	-4.5%	5.0%
Cc1ccc(OCC(=O)Nc2sc3c(c2C#N)CCC3)cc1	6.4%	53.0*	122.0*	2.9%	1.4%	7.8%
COc1ccc(C2/C=C\CN(C(=O)c3ccc(C)cc3)C(C)C(=O)N2Cc2ccc(F)cc2)cc1 (centres undefined)	·	83.5*	144.3*	·	·	-6.9%
CCOCCCNC(=S)N(CCO)Cc1cc2cc3c(cc2[nH]c1=O)OCCO3	7.6%	5.5	·	-1.1%	-0.2%	-23.1%
Cn1c(=O)c2cc(NC(=O)NCc3ccc(F)cc3)ccc2n1C	·	·	·	-4.4%	5.5%[18.4 µM]	·
CCc1cccc(NC(=O)C2CCN(C(=O)c3cnn(-c4ccccc4)c3-n3cccc3)CC2)c1	·	·	·	-3.9%	·	·
O=C(NC1CCCCC1)c1ccc(OC2CCN(Cc3ccccn3)CC2)cc1	-8.2%	-1.9	-13.6	-1.5%	-6.2%	·
Cn1nnnc1SC1CC(=O)N(c2ccccc2)C1=O (centres undefined)	1.9%	-2.9	-19.5	-10.8%	31.6µM*	-1.0%

Bioassay records (PubChem BioAssay)
